# Reference: PubChem BioAssay AID485346 (Sanford-Burnham Center for Chemical Genomics, 2010)
# Out of some 330,000 compounds screened, about 10,000 (3%) were called active. The sample as a whole holds a higher share of actives than the screen did. A number with no mark means an inactive call.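 Rule for the calls: active = inhibition of at least 50% at 8 µM in the primary screen; inactive = the rest.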
# Molecular target: Protein Mdm4 (Homo sapiens) + E3 ubiquitin-protein ligase Mdm2 (Homo sapiens) (UniProt O15151+Q00987)
# Sequence (O15151 whole entry, looked up): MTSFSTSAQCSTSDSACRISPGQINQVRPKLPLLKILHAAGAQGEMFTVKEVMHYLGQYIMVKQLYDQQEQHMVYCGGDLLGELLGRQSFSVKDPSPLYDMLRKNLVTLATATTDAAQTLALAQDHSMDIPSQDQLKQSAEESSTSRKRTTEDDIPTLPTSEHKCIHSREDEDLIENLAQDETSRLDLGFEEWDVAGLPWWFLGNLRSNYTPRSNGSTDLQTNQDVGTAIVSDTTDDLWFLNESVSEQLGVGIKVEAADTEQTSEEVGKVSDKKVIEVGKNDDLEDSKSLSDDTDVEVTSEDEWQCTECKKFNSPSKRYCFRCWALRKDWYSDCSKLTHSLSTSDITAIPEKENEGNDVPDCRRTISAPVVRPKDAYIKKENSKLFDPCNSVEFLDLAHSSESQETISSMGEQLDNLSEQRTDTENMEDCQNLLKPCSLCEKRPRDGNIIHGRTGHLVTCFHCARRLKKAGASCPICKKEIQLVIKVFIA
# Sequence (Q00987 whole entry, looked up): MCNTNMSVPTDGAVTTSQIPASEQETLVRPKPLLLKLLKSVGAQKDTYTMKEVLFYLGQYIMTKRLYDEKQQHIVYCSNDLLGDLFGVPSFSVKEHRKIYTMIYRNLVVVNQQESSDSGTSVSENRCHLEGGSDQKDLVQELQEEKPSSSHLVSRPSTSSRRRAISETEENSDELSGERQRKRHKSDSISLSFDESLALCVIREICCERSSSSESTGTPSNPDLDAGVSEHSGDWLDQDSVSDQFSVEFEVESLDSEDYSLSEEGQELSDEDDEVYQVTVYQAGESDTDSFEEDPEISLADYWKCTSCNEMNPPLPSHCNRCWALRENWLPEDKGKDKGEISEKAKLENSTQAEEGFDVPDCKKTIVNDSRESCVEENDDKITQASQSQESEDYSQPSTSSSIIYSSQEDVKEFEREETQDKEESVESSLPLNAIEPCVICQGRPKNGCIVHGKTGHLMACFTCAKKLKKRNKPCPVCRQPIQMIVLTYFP
# Assay: inhibitors of human Mdm2-MdmX association, primary screen, cell-based, luminescence, split luciferase, SaOS-2, uHTS (AID 485346)
# Conditions: SaOS-2 split-luciferase Mdm2/MdmX complementation, at 8 µM, active compounds read high
row,Compound,inhibition
1,COc1ccc(C(C(=O)NC2CCCCC2)N(C(=O)c2snc(C(N)=O)c2N)c2ccccc2OC)cc1 (stereo not drawn),23.2%
2,CCOc1cc(/C=N/Nc2cc(C)nc3ccc(C)cc23)ccc1O,3.4%
3,CCOc1ccccc1C1C(C(=O)OC)=CN(C)C=C1C(=O)OC,8.07%
4,COc1ccc(-n2nc3c(N4CCC(C(=O)NCc5ccccc5)CC4)nnc(C)c3c2C)cc1,40.9%
5,C=CCn1c(=S)[nH]c2nc3c(cc2c1=O)COC(C)(C)C3,-32.6%
6,O=C(Nc1cccc(O)c1)c1ccc(C(=O)c2ccccc2)o1,-23.5%
7,N#CC1=C(N)Oc2cc(O)ccc2C1C1CCCCC1 (stereo not drawn),64.7% (active)
8,CS(=O)(=O)c1ccc2nc(NC(=O)c3ccc(N4CCCC4=O)cc3)sc2c1,56.8% (active)
9,CCn1c(CC(=O)Nc2ccccc2C)nnc1SCC(=O)NC1=NCCS1,6.16%
10,COc1ccc(S(=O)(=O)Nc2ccc3c(c2)OCO3)cc1Cl,8.27%
11,CN=C(NC#N)NCCSCc1nc[nH]c1C,2.92%
12,Cc1cc(NCc2cccnc2)no1,0.68%
13,N#Cc1ccc(C(=O)Nc2cccc3cccnc23)c(F)c1,56.2% (active)
14,FC(F)(F)c1nnc2ccc(N3CCN(c4ccccc4)CC3)nn12,26.8%
15,COc1ccc(C(=O)OCc2cc(=O)n3ccsc3n2)cc1F,2.88%
16,CC(C)NC(=O)C(=O)NCCCOC(C)C,7.36%
17,COc1cccc(OC)c1C(=O)N1CCN(Cc2cccnc2)CC1,-4.03%
18,COc1cccc(CNc2nc(C(F)(F)F)nc3ccccc23)c1,31.6%
19,O=c1[nH]nc(SCCS(=O)(=O)c2ccc(F)cc2)n1-c1ccccc1C(F)(F)F,25.1%
20,CN(C)CC(O)COc1ccc(C(C)(C)c2ccc(OCC(O)CN(C)C)cc2)cc1 (stereo not drawn),97.5% (active)

row,Compound,inhibition
1,OCCCNC(c1ccccc1)c1ccc(O)cc1 (stereo not drawn),4.25%
2,Cc1ccc(CNC(=O)Cn2cnc3c(NCc4ccccc4)ncnc32)o1,28.2%
3,COc1ccc(C2c3c(C)nn(-c4ccccc4)c3NC(=O)N2c2ccccc2)cc1 (stereo not drawn),9.76%
4,O=C(c1ccccc1)N1N=C(c2ccccc2O)CC1c1ccc(Br)cc1 (stereo not drawn),12%
5,O=[N+]([O-])c1ccc(F)cc1Oc1nc(-c2cccnc2)nc2ccccc12,27.2%
6,Cc1ccc(OCCOCCOc2ccc(Br)cc2/C=N\NC(=O)c2ccncc2)cc1,59.9% (active)
7,CN(Cc1ccccc1)S(=O)(=O)c1nnc(NC(=O)c2ccccc2F)s1,-3.09%
8,COCCCNC(=O)CN1CCN(Cc2ccccc2Cl)C1=O,-6.08%
9,COc1ccccc1CNC(=O)COC(=O)c1sc(C)nc1C,-9.07%
10,CCCCn1c(-c2cccc(C)c2)nc2cc3[nH]c(=O)c(C(C)C)nc3cc21,55.1% (active)
11,CC1(C)NC(=O)N(CCCCSc2ccc(Cl)cc2)C1=O,5.07%
12,COc1ccc(CC(=O)N/N=C(\C)c2ccccn2)cc1,56.7% (active)
13,c1ccc2c(c1)C(=NC1CCCCC1)NC2=NC1CCCCC1,94.3% (active)
14,Cc1cc(S(=O)(=O)N2CCOCC2)ccc1OCC(=O)Nc1cccc(C(F)(F)F)c1,23.2%
15,CCCC[C@@H]1CN=C(N)N1CCCC,16.5%
16,CCNC(=O)c1c(O)c2cccc3c2n(c1=O)CC3,80.5% (active)
17,COc1ccc(Cl)cc1NC(=O)CN(C)Cc1ccc(OC)c(OC)c1,29.4%
18,COc1ccc(C(=O)Nc2nc(-c3ccc(OC)cc3)c(-c3ccc([N+](=O)[O-])cc3)s2)cc1,13.4%
19,Cc1ccc(C(=O)NCC(=O)NCc2cc(=O)n(C)c(=O)n2C)cc1,-0.269%
20,COCCCNc1nc2c(-c3cccc(C(F)(F)F)c3)nnn2c2ccccc12,17.3%

row,Compound,inhibition
1,COc1ccccc1C1C2=C(COC2=O)Nc2cc3c(cc21)OCO3 (stereo not drawn),64.9% (active)
2,COc1ccc2c(c1)CCNC2Cc1ccc(OC)c(O)c1 (stereo not drawn),-20.9%
3,COc1ccc(C(=O)OCC(=O)c2cc(C)n(CC3CCCO3)c2C)cc1[N+](=O)[O-] (stereo not drawn),2.69%
4,COc1ccc(Br)cc1CN(C)C(=O)C1CC(=O)N(C2CCCC2)C1 (stereo not drawn),9.72%
5,Cc1ccc(N2CC(C(=O)NCCS(=O)(=O)N3CCN(c4ccccc4)CC3)CC2=O)cc1 (stereo not drawn),37.2%
6,C[C@@H](NC(=O)OC(C)(C)C)c1nnc(S(=O)(=O)Cc2ccccc2)o1,53.4% (active)
7,Cn1nc(-c2ccccc2)c(CO)c1Sc1ccccc1,8.85%
8,O=C(NC(=S)Nc1ccccc1C(=O)O)c1ccc(-c2ccc(Br)cc2)o1,44.1%
9,CCOC(=O)Cn1c(-c2cccnc2Cl)nc2ccccc21,-0.413%
10,Cc1ccc(S(=O)(=O)N(C)C)cc1NC(=O)/C=C/c1cccs1,30.7%
11,O=c1c([N+](=O)[O-])cccn1Cc1ccc(F)cc1Cl,10.4%
12,COc1ccc(C(C#N)N2N=C(C)CC2(C)C)cc1 (stereo not drawn),-22.4%
13,O=C(COC(=O)c1ccccn1)NNC(=O)c1ccc(Br)cc1,2.38%
14,CC(C)(C)OC(=O)Nc1ccc([C@@H](NC(=O)OC(C)(C)C)C(=O)OC(C)(C)C)cc1,2.33%
15,CCc1ccccc1NC(=O)c1ccc2snnc2c1,25.3%
16,CC1(C)CCSC(/C=C/c2ccccc2)=N1,85.2% (active)
17,CC(=O)Nc1ccc(NC(=O)C(NS(=O)(=O)c2ccc3c(c2)OCCO3)C(C)C)cc1 (stereo not drawn),1.24%
18,CCOC(=O)/C(=N\Nc1ccccc1[N+](=O)[O-])c1csc(Nc2ccccc2)n1,23.4%
